Measured values published in PubChem BioAssay (NCI).
About 83,000 compounds went through this panel and 20% of them were active in at least one assay; those are over-represented in the sample as a whole.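 Testing used 96-well plates and a 48-hour single-concentration exposure. Example: -40 means 40% of the starting cells died.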 Activity calls are given as the source filed them. How the source made its calls: active means growth percent below 10; inactive means the rest.

system: KM12 colon; experiment: NCI-60 one-dose screen, 48 h (100 = growth as untreated, 0 = no growth, -100 = all killed); conditions: 10 µM unless noted

| SMILES | growth |
| --- | --- |
| CN1C(=O)/C(=C\c2nc([P+](c3ccccc3)(c3ccccc3)c3ccccc3)c(N3CCOCC3)o2)SC1=S | 43.2% (inactive) |
| COc1ccc2c(c1)c(-c1nc(-c3c[nH]c4ccncc34)cs1)cn2C | -88.9% (active) |
| COc1ccc(C(=O)c2cc3c(N)c(C(=O)Nc4ccc(C)cc4)sc3nc2C)cc1 | 15.5% (inactive) |
| COc1cc2nc3cc([N+](=O)[O-])ccc3c(NCCNCC(C)O)c2cc1OC (stereo not drawn) | -11.9% (active) |
| Cc1sc2nc(NCCc3c[nH]c4ccc(Cl)cc34)[nH]c(=O)c2c1C | 1.89% (active) |
| CC/C(=C(/c1ccc(Cl)cc1)c1ccc(OCCN(C)C)cc1)c1ccc(Cl)cc1 | 56.6% (inactive) |
| CNC(=O)c1[nH]cc(-c2ccc(OC)cc2)c1-c1cc(OC)c2c(c1OC)OCO2 | 104% (inactive) |
| C=CCc1c(O)c(C(=O)/C=C/c2ccccc2)c(OC)c2ccoc12 | 45.2% (inactive) |
| COc1ccc(-c2cc(-c3ccc(Cl)cc3)c(C#N)c(=O)n2Cc2ccc(C(=O)Nc3ccccc3N)cc2)cc1 | 57.3% (inactive) |
| COc1ccc(/C=C/C(=O)c2cccc(OCCCCOc3cccc(C(=O)/C=C/c4ccc(OC)c(OC)c4)c3)c2)cc1OC | 79.1% (inactive) |
| CCOC(=O)c1ccc(NC(=O)c2nc(-c3cc(OC)c(OC)c(OC)c3)n(-c3ccc(Cl)cc3)n2)cc1 | 94% (inactive) |
| Cc1ccc(CNc2ccc3nc(CCC4CCCCC4)[nH]c3c2)cc1 | 39.3% (inactive) |
| CC(=O)c1c(C)nc(SCC(=O)Nc2cccc(O)c2)n1-c1ccc(Cl)cc1 | 93.7% (inactive) |
